Measurements published in PubChem BioAssay (NCATS).
Results filed as inconclusive are left out. Calls of active or inactive are those of the source. Calls come from the whole dose curve; as a rule, active = well fitted cell-killing curve with a large enough effect; inconclusive = small, poorly fitted or top-dose-only effect, or effect the other way; inactive = no such curve, though single readings can be large or run the other way.

Assay: Quantitative High-Throughput drug screen in 47 multiple myeloma cell lines against the NCATS MIPE library collection: PE2_PLB cell viability assay (AID 1919869); note: nearly all actives have a fitted effect of over 35% in size;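 for viability (% of control): 100% = DMSO-only wells and 0% = cell-free media-only wells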
Details: PE2_PLB myeloma cells viability, ATP luminescence, 48 h; series mostly up to 45.8 µM; viability (% of control): at the top concentration
How it was run: (§1)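 Plated at 500 cells per well, myeloma lines received MIPE 4.0 compounds by pin tool. Following 48 h culture at 37 °C, CellTiter-Glo luminescence gave viability relative to DMSO and media-only controls.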
Potency is the fitted concentration of half-maximal effect.

Row | Structure (SMILES) | Potency | viability (% of control)
1 | COc1cc(OC)cc(-c2ccc3ncc4ccc(=O)n(-c5ccc(N6CCNCC6)c(C(F)(F)F)c5)c4c3c2)c1 | 3.32 µM (active) | –
2 | COc1cc(C)c(Sc2cnc(NC(=O)c3ccc(CNC(C)C(C)(C)C)cc3)s2)cc1C(=O)N1CCN(C(C)=O)CC1 (configuration not stated) | 14.8 µM (active) | –
3 | CON=C(C(=O)N[C@@H]1C(=O)N2C(C(=O)O)=C(Cn3ccc(=N)n3CCO)CS[C@H]12)c1csc(N)n1 | – | 86.8% (inactive)
4 | COC[C@H](NC(=O)c1cnc(C)s1)C(=O)N[C@@H](COC)C(=O)N[C@@H](Cc1ccccc1)C(=O)[C@@]1(C)CO1 | 0.0833 µM (active) | –
5 | COc1cccc2c1C(=O)c1c(O)c3c(c(O)c1C2=O)C[C@@](O)(C(=O)CO)C[C@@H]3O[C@H]1C[C@H](N)[C@H](OC2CCCCO2)[C@H](C)O1 (some centres not stated) | 1.18 µM (active) | –
6 | Nc1cccc2c1C(=O)N(C1CCC(=O)NC1=O)C2=O (configuration not stated) | – | 77.2% (inactive)
7 | Cn1cc(CNCC2CCN(c3ncc(C(=O)NO)cn3)CC2)c2ccccc21 | 0.118 µM (active) | –
8 | CC(=O)NCC(=O)N1[C@H]2CC[C@H]1c1cc(Nc3ncc(C(F)(F)F)c(NC4CCC4)n3)ccc12 | 1.66 µM (active) | –
9 | CC(C)N(CC[C@H](c1ccccc1)c1cc(CO)ccc1O)C(C)C | – | 132% (inactive)

Assay: Quantitative High-Throughput drug screen in 47 multiple myeloma cell lines against the NCATS MIPE library collection: PCM6_Riken cell viability assay (AID 1919870); note: nearly all actives have a fitted effect of over 30% in size;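 for viability (% of control): 100% = DMSO-only wells and 0% = media-only wells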
Details: CellTiter-Glo ATP, 48 h; series mostly up to 45.8 µM; viability (% of control): at the top concentration
How it was run: as §1

Row | Structure (SMILES) | Potency | viability (% of control)
10 | COc1ccc(C=Cc2cc(OC)c(OC)c(OC)c2)cc1NC(=O)[C@H](N)CO | 0.0042 µM (active) | –
11 | CCN(CC)Cc1ccc2cc(COC(=O)Nc3ccc(C(=O)NO)cc3)ccc2c1 | 0.833 µM (active) | –
12 | COc1ccc2c(c1OC)C(=O)OC2[C@H]1c2c(cc3c(c2OC)OCO3)CCN1C (some centres not stated) | 0.469 µM (active) | –
13 | COc1cccc2c1C(=O)c1c(O)c3c(c(O)c1C2=O)C[C@@](O)(C(C)=O)C[C@H]3O[C@H]1C[C@H](N)[C@H](O)[C@H](C)O1 | 0.0296 µM (active) | –
14 | CCOC(=O)N1CCN([N+]([O-])=NOc2ccc([N+](=O)[O-])cc2C#N)CC1 | 0.469 µM (active) | –
15 | C[C@H]1O[C@H](O[C@H]2[C@H](O)[C@@H](O)[C@@H](O[C@H]3[C@H](O)[C@@H](O)C(O)O[C@H]3CO)O[C@H]2CO)[C@H](O)[C@@H](O)[C@H]1N[C@H]1C=C(CO)[C@@H](O)[C@H](O)[C@@H]1O (some centres not stated) | – | 135% (inactive)
16 | CC[C@H]1OC(=O)[C@H](C)[C@@H](O[C@H]2C[C@@](C)(OC)[C@@H](O)[C@H](C)O2)[C@H](C)[C@@H](O[C@@H]2O[C@H](C)C[C@H](N(C)C)[C@@H]2O)[C@](C)(OC)C[C@@H](C)C(=O)[C@H](C)[C@@H](O)[C@]1(C)O | – | 125% (inactive)
17 | OC[C@H]1OC(O)C[C@@H](O)[C@H]1O (some centres not stated) | – | 113% (inactive)
18 | CN[C@H]1[C@@H](O)[C@@H]2O[C@@H]3O[C@H](C)CC(=O)[C@]3(O)O[C@@H]2[C@@H](NC)[C@H]1O | 1.48 µM (active) | –
19 | CC(=O)N[C@H]1[C@@H]([C@H](O)[C@H](O)CO)OC(C(=O)O)=C[C@@H]1N=C(N)N | – | 113% (inactive)
20 | C[C@H](CCC(=O)O)[C@H]1CCC2C3C[C@H](O)[C@@H]4C[C@H](O)CC[C@]4(C)C3CC[C@@]21C (some centres not stated) | – | 104% (inactive)
21 | Oc1cc(-c2nc(-c3ccccc3)[nH]c2-c2ccncc2)ccc1Cl | 2.96 µM (active) | –
22 | C[C@H](CCC(=O)O)[C@H]1CC[C@H]2[C@@H]3[C@H](O)C[C@@H]4C[C@H](O)CC[C@]4(C)[C@@H]3CC[C@]12C | – | 109% (inactive)
23 | NC[C@H]1O[C@H](O[C@H]2[C@@H](O)[C@@H](O[C@H]3O[C@H](CO)[C@@H](O)[C@H](N)[C@@H]3O)[C@H](N)C[C@@H]2N)[C@H](N)C[C@H]1O | – | 143% (inactive)
24 | COc1cc2c(Nc3ccc(Cl)c(Cl)c3F)ncnc2cc1OCC1C[C@@H]2CN(C)C[C@H]2C1 | 1.32 µM (active) | –
25 | COC(=O)[C@H](CCCN=C(N)N)NS(=O)(=O)c1ccc(C)cc1 | – | 110% (inactive)
26 | CCOC(=O)[C@H](CCc1ccccc1)N[C@@H](C)C(=O)N1[C@@H](C(=O)O)C[C@H]2CCC[C@@H]21 | 8.33 µM (active) | –
27 | Oc1ccc(-c2ccc(-c3cc(Nc4cccc(CNC5CC5)c4)n[nH]3)cc2)c(O)c1 | 0.59 µM (active) | –
28 | C=CCNC1=C2C[C@@H](C)C[C@H](OC)[C@@H](O)[C@@H](C)C=C(C)[C@H](OC(N)=O)[C@@H](OC)C=CC=C(C)C(=O)NC(=CC1=O)C2=O | 1.48 µM (active) | –
29 | CC(C)(O)Cn1c(NC(=O)c2ccc(-c3cn[nH]c3)s2)nc2cc(CN3CCOCC3)ccc21 | 0.418 µM (active) | –
30 | CCCc1nc(C(C)(C)O)c(C(=O)O)n1Cc1ccc(-c2ccccc2-c2nn[nH]n2)cc1 | – | 100% (inactive)
31 | COc1cc(OC)cc(-c2ccc3ncc4ccc(=O)n(-c5ccc(N6CCNCC6)c(C(F)(F)F)c5)c4c3c2)c1 | 3.72 µM (active) | –
32 | CCNC(=O)Nc1ccc(-c2nc3c(c(N4CCOC[C@H]4C)n2)CCN(C2COC2)C3)cc1 | 1.32 µM (active) | –
33 | CON=C(C(=O)N[C@@H]1C(=O)N2C(C(=O)O)=C(Cn3ccc(=N)n3CCO)CS[C@H]12)c1csc(N)n1 | – | 98.4% (inactive)
34 | COc1cccc2c1C(=O)c1c(O)c3c(c(O)c1C2=O)C[C@@](O)(C(=O)CO)C[C@@H]3O[C@H]1C[C@H](N)[C@H](OC2CCCCO2)[C@H](C)O1 (some centres not stated) | 1.32 µM (active) | –
35 | Cn1cc(CNCC2CCN(c3ncc(C(=O)NO)cn3)CC2)c2ccccc21 | 0.0372 µM (active) | –
36 | CC(=O)NCC(=O)N1[C@H]2CC[C@H]1c1cc(Nc3ncc(C(F)(F)F)c(NC4CCC4)n3)ccc12 | 1.87 µM (active) | –
37 | CC(C)N(CC[C@H](c1ccccc1)c1cc(CO)ccc1O)C(C)C | – | 123% (inactive)
